PubChem BioAssay
The source made the active and inactive calls.

Experiment: probe aLefty1 binding on compound microarray – biochemical, small-molecule microarray, 635/667 nm fluorescence, primary screen (AID 1153);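 note: score merges spot fluorescence with signal-to-noise ratio from the scanned slide images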
Details: higher = more signal
CC(C)NC(=O)[C@@]1(c2ccc([N+](=O)[O-])cc2)CC(=O)N(C2CCCCC2)[C@@H]1c1ccc(CO)cc1I showed a composite z-score of 0.533. For CN1C(=O)C2C=CC(C(O)c3ccc([N+](=O)[O-])cc3)N(N3CCCCC3)C2C1=O (stereo not given), the composite z-score was 0.385. Work on COCCOC(=O)N1C(=O)[C@@]2(c3cc(C#CCNC(N)=O)ccc31)[C@H](C(=O)N1CCN(c3ncccn3)CC1)[C@H]1C(=O)O[C@H](c3ccccc3)[C@H](c3ccccc3)N1[C@@H]2c1ccc(OCCO)cc1 yielded a composite z-score of 0.267. For O=C1NC(=O)C2C1C=CC(C(O)c1cc(C(F)(F)F)cc(C(F)(F)F)c1)N2Nc1ccccn1 (stereo not given), the composite z-score was 0.127. With COCCOC(=O)N1C(=O)[C@@]2(c3ccccc31)[C@H](C(=O)N1CCc3cc(OC)c(OC)cc3C1)[C@H]1C(=O)O[C@H](c3ccccc3)[C@H](c3ccccc3)N1[C@@H]2c1ccc(OCCO)cc1 the composite z-score was 0.18. In the case of COC(=O)C(CC#Cc1ccc2c(c1)[C@]1(C(=O)N2)[C@H](C(=O)Nc2nc3ccccc3s2)[C@H]2C(=O)O[C@H](c3ccccc3)[C@H](c3ccccc3)N2[C@@H]1c1ccccc1OCCO)C(=O)OC, the composite z-score is reported as 0.284. Work on CN1C(=O)C2C=CC(C(O)c3ccccc3)N(N(c3ccccc3)c3ccccc3)C2C1=O (stereo not given) yielded a composite z-score of 0.267. COC(=O)[C@@]1(CCS(=O)(=O)c2ccccc2)N=C(c2ccc(OCCCO)cc2)O[C@H]1c1ccccc1CN=[N+]=[N-] gave a composite z-score of 0.365. For COC(=O)[C@H](Cc1ccccc1)N1CC2=C[C@@H](C3CC3)n3c(=O)n(C)c(=O)n3[C@H]2[C@@H]1[C@@H](O)Cc1ccccc1, the composite z-score was 0.355.

Experiment: plasmodial surface anion channel blockers, osmotic lysis – cell-based, P. falciparum Indochina, OD700, 1 h, primary screen (AID 1154)
Details: P. falciparum Indochina infected RBC osmotic lysis, higher = more signal, called active from +8 up or from −8 down
In the case of CC[C@@H]1C=C(C(=O)O)[C@H](c2ccc(Br)cc2)N1S(=O)(=O)c1ccc(C)cc1, the z-score is reported as 0.471 (inactive). In the case of O=C1c2ccccc2[C@](Cc2ccccc2I)(C(=O)NCCN2CCOCC2)[C@H](c2ccc(CO)cc2)N1Cc1ccccc1Cl, the z-score is reported as 11.7 (active). For COC(=O)[C@@]1(Cc2ccc(OC)cc2)[C@H]2c3cc(C(=O)N4CCCC4)n(CCN4CNCC4=O)c3C[C@H]2CN1C(=O)c1ccccc1, the z-score was 2.95 (inactive). For COC(=O)[C@@]1(Cc2ccc(OC)cc2)[C@@H]2C(=CC(=O)[C@H]2CC(=O)C(=O)N2CCCC2)CN1C(=O)c1ccccc1, the z-score was 5.48 (inactive). For C=CCNC(=O)[C@@H]1[C@H]2C(=O)O[C@H](c3ccccc3)[C@H](c3ccccc3)N2[C@H](c2ccc(O)cc2)[C@@]12C(=O)N(C(=O)OCCOC)c1ccc(C#CCNC(N)=O)cc12, the z-score was 0.691 (inactive). In the case of Cc1ccc(S[C@]2(C(=O)NCCCN(C)C)CC(=O)N(Cc3cc(C(F)(F)F)cc(C(F)(F)F)c3)[C@@H]2c2ccc(CO)cc2)cc1, the z-score is reported as 1.24 (inactive). In the case of COc1ccc([Si](C)(C)[C@H]2[C@H](CCO)O[C@@]3(C(=O)N(Cc4ccc(N(C=O)c5ccccc5)cc4)c4ccccc43)[C@@H]2C)cc1, the z-score is reported as 17.5 (active). With [N-]=[N+]=Nc1ccccc1[C@H]1OC(c2ccc(OCCCO)cc2)=N[C@@]1(CCS(=O)(=O)c1ccccc1)C(N)=O the z-score was 32 (active). With NC(=O)NCC#Cc1ccc2c(c1)[C@]1(C(=O)N2)[C@H](c2ccccc2OCCO)N2[C@H](c3ccccc3)[C@H](c3ccccc3)OC(=O)[C@H]2[C@@H]1C(=O)Nc1nc2ccccc2s1 the z-score was 1.19 (inactive). With CCCC=C(CCC)[C@@H](NC(=O)c1cccs1)c1ccc(C(F)(F)F)cc1 the z-score was 3.15 (inactive). For CN(C)C(=O)[C@]1(Cc2ccccc2N=[N+]=[N-])N=C(c2ccc(OCCCO)cc2)O[C@@H]1c1ccccc1N=[N+]=[N-], the z-score was 30.7 (active). In the case of COC(=O)[C@@]1(Cc2ccc(OC)cc2)[C@H]2c3cc(C(=O)N(C)C)n(Cc4ccccn4)c3C[C@H]2CN1C(=O)c1ccccc1, the z-score is reported as 1.63 (inactive). In the case of COC(=O)[C@@]1(Cc2ccc(F)cc2)[C@H]2c3cc(C(=O)N4CCCC4)n(CCCNc4ncc(C(F)(F)F)cc4Cl)c3C[C@H]2CN1C(=O)c1ccccc1, the z-score is reported as 1.58 (inactive). With O=C(CS)NCCCCCCNC(=O)[C@@H]1C[C@@H]2C(=O)NCC(=O)N2[C@@H]1c1cccc(OCCO)c1 the z-score was 3.29 (inactive). In the case of CCOC(=O)C[C@H]1[C@H](OC(=O)c2ccccc2-c2ccccc2)[C@@H](NC(=O)CC(C)C)c2cc(OCCCO)ccc2N1C(=O)Cc1ccc(OC)cc1, the z-score is reported as 2.71 (inactive). With COc1ccc([C@H]2OC[C@@H]3C[C@@H](Cc4ccccc4)C(=O)N32)cc1 the z-score was 2.1 (inactive). In the case of COc1ccc(CCNC(=O)[C@@]2(C)c3ccccc3C(=O)N(C(C)C)[C@H]2c2ccc(CO)cc2)cc1, the z-score is reported as 1.66 (inactive). With C=CCOC(=O)[C@@H]1[C@H]2C(=O)O[C@H](c3ccccc3)[C@H](c3ccccc3)N2[C@H](c2ccc(OCCOC(=O)[C@@H]3C[C@@H]4C(=O)NCC(=O)N4[C@@H]3c3ccc(O)cc3)cc2)[C@@]12C(=O)Nc1ccc(I)cc12 the z-score was 0.894 (inactive). With O=C1C[C@@](C(=O)NCCN2CCOCC2)(c2ccc([N+](=O)[O-])cc2)[C@@H](c2ccc(CO)cc2)N1CC12CC3CC(CC(C3)C1)C2 the z-score was 4.51 (inactive). For COCCOC(=O)N1C(=O)[C@@]2(c3cc(C#CCC(C(=O)OC)C(=O)OC)ccc31)[C@H](C(=O)Nc1nc3ccccc3s1)[C@H]1C(=O)O[C@H](c3ccccc3)[C@H](c3ccccc3)N1[C@@H]2c1ccccc1OCCO, the z-score was 11.2 (active). In the case of COC(=O)[C@@]1(Cc2ccccc2)[C@H]2c3cc(C(=O)N(C)C)n(Cc4ccsc4Br)c3C[C@H]2CN1C(=O)c1ccccc1, the z-score is reported as 6.57 (inactive). For CC1CC/C=C\[C@H]2OC34C=CCN(C(C)(C)C)C(=O)[C@H]3N(CCO)C(=O)[C@@H]4C2C(=O)O1 (stereo not given in full), the z-score was 2.16 (inactive). In the case of C=C(CCCC)/C(=C/C[C@@H](OC(C)=O)c1ccc(OCCO)cc1)c1cnc2ccccc2c1, the z-score is reported as 24 (active). With CC(C)C(O)C1C=CC2C(=O)N(c3ccccc3)C(=O)C2N1Nc1ccc([N+](=O)[O-])cc1 (stereo not given) the z-score was 11 (active). With C=C(COC)/C(=C/C[C@H](OC(C)=O)c1ccc(CO)o1)c1cc(C(=O)OC)ccc1OC the z-score was 1.25 (inactive). For COC(=O)[C@@]1(Cc2ccc(OC)cc2)[C@H]2c3cc(C(=O)N(C)C)n(C)c3C[C@H]2CN1C(=O)c1ccccc1, the z-score was 1.98 (inactive). For CCOC(=O)[C@H]1C/C=C/C[C@H](C(=O)OCC)C(=O)O[C@H]2[C@@H](OC)O[C@H](CO)[C@@H](OC(=O)c3c(OC)cccc3OC)[C@@H]2OC1=O, the z-score was 13.5 (active). In the case of CC(C)NC(=O)[C@@]1(c2ccc([N+](=O)[O-])cc2)CC(=O)N(C2CCCCC2)[C@@H]1c1ccc(CO)cc1I, the z-score is reported as 15.8 (active). In the case of CN1C(=O)C2C=CC(C(O)c3ccc([N+](=O)[O-])cc3)N(N3CCCCC3)C2C1=O (stereo not given), the z-score is reported as 2.06 (inactive). In the case of COCCOC(=O)N1C(=O)[C@@]2(c3cc(C#CCNC(N)=O)ccc31)[C@H](C(=O)N1CCN(c3ncccn3)CC1)[C@H]1C(=O)O[C@H](c3ccccc3)[C@H](c3ccccc3)N1[C@@H]2c1ccc(OCCO)cc1, the z-score is reported as 6.11 (inactive). In the case of O=C1NC(=O)C2C1C=CC(C(O)c1cc(C(F)(F)F)cc(C(F)(F)F)c1)N2Nc1ccccn1 (stereo not given), the z-score is reported as 0.499 (inactive). In the case of COCCOC(=O)N1C(=O)[C@@]2(c3ccccc31)[C@H](C(=O)N1CCc3cc(OC)c(OC)cc3C1)[C@H]1C(=O)O[C@H](c3ccccc3)[C@H](c3ccccc3)N1[C@@H]2c1ccc(OCCO)cc1, the z-score is reported as 5.69 (inactive). In the case of COC(=O)C(CC#Cc1ccc2c(c1)[C@]1(C(=O)N2)[C@H](C(=O)Nc2nc3ccccc3s2)[C@H]2C(=O)O[C@H](c3ccccc3)[C@H](c3ccccc3)N2[C@@H]1c1ccccc1OCCO)C(=O)OC, the z-score is reported as 4.9 (inactive). With CN1C(=O)C2C=CC(C(O)c3ccccc3)N(N(c3ccccc3)c3ccccc3)C2C1=O (stereo not given) the z-score was 0.581 (inactive). In the case of COC(=O)[C@@]1(CCS(=O)(=O)c2ccccc2)N=C(c2ccc(OCCCO)cc2)O[C@H]1c1ccccc1CN=[N+]=[N-], the z-score is reported as 19.6 (active). In the case of COC(=O)[C@H](Cc1ccccc1)N1CC2=C[C@@H](C3CC3)n3c(=O)n(C)c(=O)n3[C@H]2[C@@H]1[C@@H](O)Cc1ccccc1, the z-score is reported as 11.5 (active).
